Bioassay records as filed in PubChem BioAssay.
This is one part of a sample in which hits are shown more often than they occur.
HIV RNase H inh-1: inhibitors of HIV-1 reverse transcriptase RNase H | RT-RNase H RNA/DNA duplex cleavage, fluorescence | 1.9% of 65,000 active | AID 565 | inhibition, % at 10 µM; in the data active = inhibition above about 50%
HIV RNase H inh-2: confirmation of HIV-1 reverse transcriptase RNase H inhibitors. Recombinant RT RNase H, fluorescent RNA/DNA duplex cleavage. 39% of 1,000 active. inhibition, % at 10 µM. shares compounds with HIV RNase H inh-1; in the data active = inhibition above about 48%; inconclusive = no clear call, values can overlap the other calls
Starred values were filed as active, the others as inactive; ? = inconclusive.

SMILES | HIV RNase H inh-1 | others
CCOc1ccc(C2C(C#N)=C(N)SC(N)=C2C#N)cc1OC | 69* | HIV RNase H inh-2=5
COc1cc(OC)nc(NC(=O)CSc2nnc(-c3ccccc3)n2C2CCCCC2)n1 | 12
O=C(CSc1nnc(-c2ccc(F)cc2)o1)c1ccc2c(c1)OCCO2 | 59* | HIV RNase H inh-2=?
CCOC(=O)c1sc(=S)n(C)c1N | -4
CCSc1ccccc1C(=O)Nc1nncs1 | 56* | HIV RNase H inh-2=18
COc1ccc(-c2nnc3sc(-c4ccccn4)nn23)cc1 | -3
N#CC1=C(N)OC(c2ccccc2)=C(C#N)C1c1ccc2c(c1)OCO2 (configuration not stated) | -13
Cc1nnc(N(CCC#N)CCC#N)s1 | -7
Cc1occc1-c1nnc(SCC(=O)NCC2CCCO2)n1C (configuration not stated) | 1
CCc1ccccc1NC1=NCC(=O)N1Cc1ccccc1 | -30
Cc1cccc(-c2nsc(SCC(=O)Nc3nccs3)n2)c1 | 82* | HIV RNase H inh-2=74*
COc1ccc(-n2c(=O)cc(N3CC(C)OC(C)C3)[nH]c2=O)cc1 (configuration not stated) | 1
N/C(=N\S(=O)(=O)c1ccc(Cl)s1)c1ccccc1 | -19
CC1CCN(C(=O)CSc2nncn2-c2ccccn2)CC1 | 76* | HIV RNase H inh-2=37
COc1ccc(Cc2nnc(NC(=O)c3ccco3)s2)cc1OC | 5
CCOC(=O)C(CC)Sc1nc(-c2ccc(OC)cc2)nc2c1c(=O)n(C)c(=O)n2C (configuration not stated) | 9
COc1ccc(C(=O)CSc2nnc(-c3ccc(C)cc3)o2)cc1 | 26
COc1cccc(-n2c(SCC(=O)Nc3cc(C)on3)nc3c([nH]c4ccccc43)c2=O)c1 | -4
OC(COc1ccc(C2C=CCC2)cc1)CN1CCCCC1 (configuration not stated) | -11
Cc1cc(C)cc(Nc2ncc3c(n2)CC(c2ccco2)CC3=O)c1 (configuration not stated) | -11
COc1ccc(Cc2nnc3n2N=C(c2cc4ccccc4o2)CS3)cc1OC | 71* | HIV RNase H inh-2=47
Fc1ccc(CSc2nc3ncccc3[nH]2)cc1 | 61* | HIV RNase H inh-2=13
CCCCN(CCCC)S(=O)(=O)c1ccc(C(=O)Nc2nnc(COC)o2)cc1 | 21
Cc1ccc(-c2cc(C(F)(F)F)n3ncc(C(=O)NCc4ccco4)c3n2)cc1 | 63* | HIV RNase H inh-2=42
N#CC1=C(N)SC(N)=C(C#N)C1c1ccc(C(F)(F)F)cc1 | 61* | HIV RNase H inh-2=15
SMILES | HIV RNase H inh-1 | others
COc1ccc(OC)c(N=C(C)C2=C(O)COC2=O)c1 | -9
CCCCn1c2c(c3ccccc31)CCc1nonc1-2 | -43
COC(=O)c1ccc2c(=O)n(CCN3CCOCC3)c(SCC(=O)NC3CCCCC3)nc2c1 | -4
c1ccc(Cc2nnc3sc(-c4cccnc4)nn23)cc1 | 3
CC(C)CNC(=O)c1c(N)n(/N=C/c2cccnc2)c2nc3ccccc3nc12 | 5
CCCCn1c(SCC(=O)OCC)nc2c1c(=O)[nH]c(=O)n2C | 68* | HIV RNase H inh-2=64*
CCOC(=O)N1CCC(N2Cc3cccc(C(=O)NCc4ccccc4OC)c3C2=O)CC1 | -32
CCCN(CCC)CCCNC(=O)c1cc2cc3ccc(OC)cc3nc2o1 | -22
CCOC(=O)N1CC=C2C(C#N)=C(N)C(C#N)(C#N)[C@H](c3ccccc3OCC)[C@H]2C1 | 29
Cc1cc(C)cc(NC(=O)CCN2CC(C)OC(C)C2)c1 (configuration not stated) | -2
COc1ccccc1S(=O)(=O)Cc1ccc(C(=O)NC(C)c2ccc3c(c2)OCCO3)o1 (configuration not stated) | -5
CC1CCN(C(=O)CSc2nnc(Cn3c(=O)sc4ccccc43)n2C)CC1 | -11
COc1ccc(N2C(=O)C(Cl)=C(N(CCO)Cc3ccccc3)C2=O)cc1 | 30
O=C(O)CN(Cc1ccccc1)S(=O)(=O)c1ccc(F)cc1 | 34
Cc1ccc(-n2c(=O)[nH]c3c(C(N)=O)nc(-c4ccc(C)o4)nc32)cc1 | 55* | HIV RNase H inh-2=37
CCOCCCn1c(=N)c(C(N)=S)cc2c(=O)n3cccc(C)c3nc21 | 10
Nn1c(SCC(=O)Nc2ccc(S(=O)(=O)N3CCCC3)cc2)nnc1C(F)(F)F | -8
COc1ccc2[nH]c(=O)c(CN(Cc3ccc4c(c3)OCO4)C(C)=O)cc2c1 | -16
N#Cc1cn(-c2ccccc2)nc1-c1ccccc1 | -9
CCc1ccc(CCC(=O)Nc2sc3c(c2C#N)CCCC3)o1 | 43
COC(=O)CCC(=O)N1CCc2cc(S(=O)(=O)N3CCN(c4ccccc4Cl)CC3)ccc21 | 7
COc1cc(Cl)ccc1NC(=O)COc1ccccc1C(=O)N1CCN(c2ccc(O)cc2)CC1 | -21
CC(C)Oc1ccc(C2CC(=O)NC3=C2C(=O)CCC3)cc1 (configuration not stated) | -8
O=C1CC(Sc2ncccn2)C(=O)N1c1ccccc1C(F)(F)F (configuration not stated) | 70* | HIV RNase H inh-2=0
CN(C)c1ccc(NC(=O)CN2C(=O)CC(c3ccccc3)=Nc3ccccc32)cc1 | 89* | HIV RNase H inh-2=41
SMILES | HIV RNase H inh-1 | others
O=C(CN(Cc1ccccc1F)C(=O)Cn1nnc(-c2cccs2)n1)NCC1CCCO1 (configuration not stated) | -10
O=C(O)Cn1c(O)c(C=Nc2ccccc2)sc1=S | -3
Cc1cc(NC(=O)CCC(=O)N(c2ccccc2)C(C(=O)NCC2CCCO2)c2cccnc2)no1 (configuration not stated) | -12
O=C(O)C1C2C=CC(O2)C1C(=O)Nc1ccc2c(c1)OCCO2 (configuration not stated) | -1
Cc1ccnc(NC(=O)Nc2cccc(F)c2)c1 | -6
CCOC(=O)c1cc2c(=O)n3cccc(C)c3nc2n(C)c1=N | -20
COc1cccc(OCc2nc3c4cnn(-c5ccccc5)c4ncn3n2)c1 | 49
CCOCCn1c(SCCCc2ccccc2)nc2c1c(=O)[nH]c(=O)n2C | -41
N#CCSc1nnc(COc2ccc3ccccc3c2)o1 | -3
COc1ccc(OC)c(-c2nc(C(N)=O)c3[nH]c(=O)n(-c4ccc(F)cc4)c3n2)c1 | -1
O=C(NCc1ccco1)c1cccnc1-c1nc2ccccc2s1 | 85* | HIV RNase H inh-2=63*
C=CCn1c(Cc2cccs2)nnc1SCC(=O)Nc1ccc(OC)cc1 | -29
O=S(=O)(Nc1ccc2c(c1)nc1n2CCOC1)c1ccc(Cl)cc1 | -9
CCCC(=O)N(C)c1nnc(-c2ccc(OC)cc2)s1 | 32
CCN(C(=O)CSc1nc2cc(C(=O)OC)ccc2c(=O)n1Cc1ccco1)c1cccc(C)c1 | 2
CCOC(=O)CSc1nc2c(c(=O)[nH]c(=O)n2C)n1CCc1ccccc1 | -2
Cc1ccc2cc(CN(C(=O)c3ccco3)c3ccccc3C)c(=O)[nH]c2c1 | 70* | HIV RNase H inh-2=39
